This is a sample that favours compounds with a hit; in the whole collection about 4.2% have one here.
TIM10 inh: TIM10 yeast growth inhibition; 1.4% of 330,000 active; inhibition, % at 10 µM; S. cerevisiae TIM10 strain growth, BacTiter-Glo luminescence, 24 h; AID 463195;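 active means inhibition of 40% or more at the single tested concentration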;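 further: wild-type TIM10 isogenic control strain grown at permissive 25 °C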
tim10-1 inh: inhibits growth of tim10-1 mutant yeast; inhibition, % at 20 µM; 2.2% of 330,000 active; AID 463190; S. cerevisiae tim10-1 ts strain growth, BacTiter-Glo, 24 h;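 active means inhibition of at least 40%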;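 further: mutant grown at 25 °C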
NALP1 yeast inh: inhibitors of NALP1 inflammasome in yeast; S. cerevisiae NALP1/ASC/caspase-1 growth, X-gal OD620, 72 h; inhibition, % at 10 µM; 0.61% of 280,000 active; AID 2071; in the data active means inhibition mostly above about 24%, no sharp cut-off; inactive means mostly below about 32%
NLRP3 yeast inh: blocks the NALP3 inflammasome reconstituted in yeast; Yeast reconstituted NLRP3/ASC/caspase-1, beta-gal luminescence, 24 h; inhibition, % at 10 µM; 0.39% of 330,000 active; AID 2825;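 active means inhibition of 50% or more; inactive means inhibition below 50%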
tim23-1 inh: inhibits growth of tim23-1 mutant yeast | S. cerevisiae tim23-1 growth, BacTiter-Glo luminescence, 24 h | inhibition, % at 20 µM | 1.3% of 330,000 active;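 active means growth inhibition of the mutant yeast at or above 50%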;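 further: temperature-sensitive mutant grown at 25 °C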
V-ATPase pHluor: regulators of yeast V-ATPase proton transport | S. cerevisiae, pHLuorin cytosolic pH fluorescence | response, % at 10 µM | 0.37% of 350,000 active | AID 504577; in the data active means response mostly above about 7.3%, no sharp cut-off; inactive means mostly below about 5.4%; further: actives read high
tim23-1 conf: tim23-1 yeast growth inhibition, confirmed. shares compounds with tim23-1 inh. S. cerevisiae tim23-1 growth, BacTiter-Glo luminescence, 24 h. inhibition, % at 20 µM. 83% of 4,400 active. AID 463218;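 active means inhibition above about 39% in either of two replicate wells at 20 µM, limit read from the data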;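 further: temperature-sensitive tim23-1 mutant grown at 25 °C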
Hits are given with their value; 0 = inactive; - = no result shown.

SMILES	TIM10 inh	tim10-1 inh	NALP1 yeast inh	NLRP3 yeast inh	tim23-1 inh	V-ATPase pHluor	tim23-1 conf
CCOC(=O)C(Cc1cc(N)c(Oc2ccc(OC)cc2)c(N)c1)NC(C)=O (stereo not drawn)	-	-	-	-	-	0	-
O=C(NC1=NCCS1)c1cc(-c2cccnc2)nc2ccccc12	0	0	0	0	0	0	-
O=C(c1cc2ccccn2n1)N1CCN(c2cccc(C(F)(F)F)c2)CC1	0	0	0	0	0	0	-
COc1ccc(/C=C2\SC(=Nc3ccccc3OC)NC2=O)cc1	0	0	0	0	53	0	60
CN1CCN(S(=O)(=O)c2ccc(NC(=O)c3ccccc3F)cc2)CC1	0	0	0	0	0	0	-
O=C1C=C(c2cccc(Cl)c2O)C[C@@H](c2ccc3c(c2)OCO3)C1	0	0	-	0	67	0	54
COc1ccnc(CS(=O)c2nc3cc(OC(F)F)ccc3[nH]2)c1OC (stereo not drawn)	0	0	-	0	0	-	-
Cc1ccc(C(=O)C[n+]2cc(Br)cc(Br)c2)cc1[N+](=O)[O-]	0	0	0	0	0	0	-
Cc1[nH]c(C)c(S(=O)(=O)Nc2cccc(Cl)c2C)c1C(=O)N1CCCCC1	0	0	0	0	0	0	-
Cc1cc(C(=O)N/N=C/c2ccc([N+](=O)[O-])s2)c2ccccc2n1	0	0	0	0	65	0	59
O=C(NCc1ccccc1)c1cc(-c2cccs2)on1	0	0	0	0	0	0	-
O=C(CN1C(=O)NC(CCc2ccccc2)C1=O)Nc1ccc(F)c(F)c1F (stereo not drawn)	0	0	-	0	0	0	-
CSc1nc2nc3c(cc2c(=O)n1-c1ccccc1C)CCCC3	0	0	0	0	55	0	44
Oc1cccc2ccc(/C=C/c3ccccc3Br)nc12	0	0	0	0	0	0	-
CC(C)(C)C(=O)Nc1ccc(/C=C/C(=O)c2ccco2)cc1	0	0	0	0	51	0	45
COc1cc2cc(-c3ccc(OC)c(OC)c3C)nc(N)c2cc1OC	0	0	-	0	0	0	-
CC(=O)NC(c1ccc(Cl)cc1Cl)c1ccc2cccnc2c1O (stereo not drawn)	0	0	0	0	58	0	57
CN(C)NC(=S)Nc1cccc(C(F)(F)F)c1	0	0	0	0	0	0	-
S=C(NCCSCc1c(Cl)cccc1Cl)Nc1ccccc1	0	0	0	0	50	0	51
O=C(Nc1cccc(NC(=O)c2ccc(Br)o2)c1)c1ccccc1	0	0	0	0	0	0	-
Cc1oc(-c2ccccc2Cl)nc1CS(=O)CC(=O)NCCc1ccccc1 (stereo not drawn)	0	0	0	0	0	0	-
Nc1c(C(=O)Nc2ccc3c(c2)OCCO3)nnn1Cc1ccccc1Cl	0	0	-	0	66	0	42
c1ccc(Nc2nc(-c3cccs3)cs2)nc1	0	0	0	0	57	0	0
CC(C)(C)c1csc(NC(=O)c2cccs2)n1	0	0	0	0	56	0	0
O=C(NCCN1C(=O)S/C(=C\c2cccc(Cl)c2Cl)C1=O)C1=COCCO1	0	0	0	0	55	0	0
SMILES	TIM10 inh	tim10-1 inh	NALP1 yeast inh	NLRP3 yeast inh	tim23-1 inh	V-ATPase pHluor	tim23-1 conf
COc1ccc(S(=O)(=O)N2CCC(c3cc(-c4cccc5ccccc45)n[nH]3)CC2)cc1	0	0	0	0	0	0	-
O=C(Nc1nc(-c2ccc(Cl)s2)cs1)c1ccco1	0	0	0	0	62	0	67
O=C(Nc1scc(-c2ccccc2)c1C(=O)O)c1ccccc1F	0	0	0	0	58	0	54
CSC1=NC(C)(C)C=C(/C=C/c2ccc(Cl)cc2Cl)N1	0	0	0	0	0	0	-
Cc1ccc2oc(=O)c(-c3ccc(O)cc3)c(C)c2c1	0	0	-	0	52	0	47
Cc1cc(C)c2c(c1)OC(=O)CC2c1ccccc1C (stereo not drawn)	0	0	-	-	54	0	0
Cc1c(S(=O)(=O)N2CCN(c3cccc(C(F)(F)F)c3)CC2)c(=O)n(C)c(=O)n1C	0	0	-	0	0	0	-
O=C(COC(=O)c1ccc(O)cc1O)c1ccc(Cl)cc1	0	0	-	0	63	0	43
COc1ccc(CN2CCN(C(=O)c3cccc4ccccc34)CC2)cc1Br	0	0	0	0	50	0	0
NC(=O)N/N=C/c1sc(N2CCCCC2)nc1-c1cccs1	0	0	-	0	0	0	-
COC(=O)c1ccc(COC(=O)c2ccc(C)c(S(=O)(=O)N3CCCCC3)c2)cc1	0	0	-	0	0	0	-
S=C(Nc1ccc(Cl)c(Cl)c1)N1CCCC1	0	0	0	0	0	0	-
CS/C(Nc1cc(Cl)ccc1Cl)=C(/C#N)C(=O)c1ccco1	0	0	0	0	59	0	52
CC(C)(C)C(=O)/C=c1\[nH]c(=O)/c(=C\c2ccc(F)cc2)s1	0	0	0	0	52	0	51
Cc1ccc2[nH]c3c(c2c1)CN(C(C)C)CC3	0	0	0	0	0	0	-
O=C(/C=C/c1ccccc1Cl)N(c1ccccn1)C1CCCCC1	0	0	0	0	0	0	-
C[C@]12c3[nH]c4cc(-c5ccco5)ccc4c3CCN1C(=O)[C@@H](CC(=O)NCc1ccco1)C[C@@H]2C(=O)N1CCOCC1	0	0	-	-	0	0	-
CC12CCC(C(=O)NCCCN3CCOCC3)(C(Br)C1=O)C2(C)C (stereo not drawn)	0	0	0	0	95	0	0
O=C(NCC(=O)N(c1cnc2ccccc2c1)C(C(=O)NC1CCCC1)c1ccncc1)c1ccco1 (stereo not drawn)	0	0	0	0	68	0	0
N=c1oc2ccc(Br)cc2cc1C(=O)NCc1ccccc1	0	0	0	0	0	0	-
CCNc1c(NS(=O)(=O)c2ccc(OC)cc2)c(=O)oc2ccccc12	0	0	0	0	0	0	-
Cc1cc(C)nc(N/N=C/c2ccco2)n1	0	0	0	0	0	0	-
Cc1ccc(-c2cc(-c3cccs3)[nH]n2)c(O)c1	0	0	0	0	51	0	0
c1ccc(N=Nc2cn[nH]c2-c2ccco2)cc1	0	0	0	0	51	0	47
Cc1ccnc(NC(=O)c2ccc3c(c2)C(=O)N(CC(C)C)C3=O)c1	0	0	0	0	63	0	57
O=C(Oc1ccc2c(c1)OCO2)C12CC3CC(CC(C3)C1)C2	0	0	0	0	0	0	-
CC(=O)NC1C(OCc2cccc(Br)c2)OC(COC(C)=O)C(OC(C)=O)C1OC(C)=O (stereo not drawn)	0	0	0	0	93	0	0
Cc1ccc(C(=O)N/N=C/c2cc(Br)ccc2O)cn1	0	0	0	0	63	0	52
CC(=O)NC(c1ccc2ccccc2c1)c1ccc2cccnc2c1O (stereo not drawn)	0	0	0	0	55	0	71
Oc1ccc2ccccc2c1/C=N/n1cnnc1	0	0	0	0	0	0	-

Screens (PubChem BioAssay)
